B2AR arrestin ag: qHTS assay of beta-arrestin-biased ligands of beta2-adrenergic receptor: NCGC Sytravon Library Screen | Beta-2 adrenergic receptor (Homo sapiens), P07550 | HTLA Tango cells, beta-arrestin recruitment, luciferase luminescence, 18 h | Potency, µM (titrated, usually from 46.1 µM), hits mostly activators | 44,000 tested, under 10 active;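 further: potency means the concentration at half of the fitted maximal effect; 0% = DMSO and full agonism = EC100 isoproterenol or metaproterenol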
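First, Tango cells carrying beta2-AR and beta-arrestin fusions received compound up to 46 microM. After 18 hr at 37 degrees C, luciferase substrate was added for 15 minutes, then luminescence gave %Activity for curve fitting.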
GALC G270D act: A Novel Cell-Based Assay to Identify Small Molecules for B -Galactocerebrosidase; 145M-Twi-hGALC-G270D cells (Twitcher mouse brain line with human GALC G270D), HMU-beta-Gal fluorescence, 48 h; AID 1159614, 2016; Potency, µM (series often up to 57.5 µM), actives largely listed as activators; 45,000 compounds, 0.1% hits; further: potency means the concentration at half of the fitted maximal effect; 0% is about no effect; nearly all actives have a fitted effect of over 65% in size
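Fluorogenic HMU-b-Gal hydrolysis (0.1 mM final, pH 5.2 citrate-phosphate with 1 mg/mL sodium taurocholate; carbonate stop buffer) measures mutant GALC activity after compound treatment of live 145M-Twi Twitcher brain cells stably carrying human GALC-G270D, with wild-type GALC line alongside; activation sought.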
TSG101-PTAP inh: qHTS Validation Assay for Inhibitors of HIV-1 Budding by Blocking the Interaction of PTAP/TSG101: Sytravon Library Screen. Tumor susceptibility gene 101 protein (Homo sapiens), Q99816. Fluorescence polarization, FITC-PTAP peptide/Tsg101, 20 min. Potency, µM (titrated, usually from 115 µM), usual class: inhibitors. 44,000 tested, under 10 active; further: potency means the concentration at half of the fitted maximal effect; 0% is about no effect
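Compounds pinned into 10 uM Tsg101 binding domain, then 50 nM FITC-PTAP peptide added in pH 7.5 HEPES buffer; FP read after 20 min, room temperature. Total S+P intensity flags fluorescent compounds; active cut-off <25 µM, efficacy <60%.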
GALK inh: qHTS Assay for Inhibitors of Human Galactokinase (GALK): NCGC Sytravon Library Screen; recombinant GALK, Kinase-Glo ATP luminescence, 1 h; AID 1347072, 2019; Potency, µM (titrated, usually from 57.5 µM), inactives show at the top dose activity, negative = inhibition, hits mostly inhibitors; 44,000 tested, under 10 active; P51570;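 further: plate controls were full GALK reaction for no effect and reaction lacking GALK for full effect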
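Compounds were pinned into ATP buffer, then GALK-galactose mix was added (final 5 nM enzyme, 35 uM ATP, 100 uM galactose, pH 8.0). After 1 h at room temperature, Kinase-Glo Plus was added and luminescence read.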
FH mod: Identification of activators of human fumarate hydratase by quantitative high-throughput screening | Fumarate hydratase, mitochondrial (Homo sapiens), P07954 | FH coupled MDH/diaphorase resazurin fluorescence, 15 min | Potency, µM (titrated, usually from 79.9 µM), for the others: top-dose activity change, negative = inhibition, hits mostly inhibitors | 54,000 compounds, 0.22% hits; further: potency means the concentration at half of the fitted maximal effect; on the % scale 0 is the no-effect control and ±100 the full control effect; the screen sought activators but most active calls are inhibition curves; nearly all actives have a fitted effect of over 45% in size
GPR32 ag: qHTS for Agonists of Human Resolvin D1 Receptor DRV1; activation, % at 76.9 µM; CHO-K1 GPR32 beta-arrestin PathHunter luminescence, 90 min; zero percent set by DMSO-only wells; 48,000 compounds, 2.5% hits; AID 1346428, 2018;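 active means activation of at least 60% and not above a set upper limit, about 1 call in 100 departs from these limits; inconclusive means activation of 40% to 60%, or above that upper limit; inactive means activation under 40%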; further: 0% is about no effect
Target sequence (O75388 whole entry, looked up): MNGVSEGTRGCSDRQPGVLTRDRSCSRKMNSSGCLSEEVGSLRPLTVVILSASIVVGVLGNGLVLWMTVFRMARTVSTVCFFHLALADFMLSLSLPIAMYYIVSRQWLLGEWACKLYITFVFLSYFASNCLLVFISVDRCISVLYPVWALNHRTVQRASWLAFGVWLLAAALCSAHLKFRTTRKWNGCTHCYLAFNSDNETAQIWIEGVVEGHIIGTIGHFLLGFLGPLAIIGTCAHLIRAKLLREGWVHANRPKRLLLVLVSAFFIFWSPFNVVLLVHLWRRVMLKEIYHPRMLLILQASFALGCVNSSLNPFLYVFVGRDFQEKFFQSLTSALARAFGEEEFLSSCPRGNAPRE
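Step 1: seed CHO-K1 GPR32 beta-arrestin cells, 2,500/well, overnight at 37 °C. Step 2: add compounds, 90 min at 37 °C. Step 3: detection reagent, 1 h ambient, then luminescence.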
* = called active by the depositor; i = inactive; ? = inconclusive; . = not tested or not shown; ! = a repeat was not active; [ ] = dose if it differs, or a comment. Sampled rows, rich in hits. Any-hit rate of the full collection: about 2.8%. Unless noted, the call rests on the fitted dose curve; in most records, active means well fitted curve in the direction sought with a large enough effect; inconclusive means small, poorly fitted or top-dose-only effect, or another doubt; inactive means no such curve, though single readings can be large; an effect the other way counts as inactive or inconclusive.

SMILES	B2AR arrestin ag	GALC G270D act	TSG101-PTAP inh	GALK inh	FH mod	GPR32 ag
CCc1ccc(NS(=O)(=O)c2ccc(NC(=O)N3CCCC3)cc2)cc1	i	i	i	2%	-3%	69*
Cc1ccc(-n2ccnc(NCCc3ccc(S(N)(=O)=O)cc3)c2=O)c(C)c1	i	i	i	2%	3%	81*
CSc1nn(Cc2cccc(Cl)c2)c(N(C(C)=O)C(C)=O)c1S(=O)(=O)c1ccccc1	i	i	i	0%	-20%	76*
CCCNCC(O)COc1ccccc1C(=O)CCc1ccccc1 (centres undefined)	.	i	.	.	-21%[53.3 µM]	87*!
COC(=O)CSc1nnc2n(-c3ccccc3)c(=O)c3c4c(sc3n12)COC(C(C)C)C4 (centres undefined)	i	i	i	0%	-14%	65*
CCOC(=O)C(CCc1ccccc1)NC(C)C(=O)N1C(=O)N(C)CC1C(=O)O (centres undefined)	.	.	.	.	-1%	.
COc1ccccc1-c1nnc(SCC(=O)c2ccc(F)cc2)n1-c1ccccc1	i	i	i	0%	-21%	70*
O=C(CCS(=O)(=O)c1cccs1)Nc1ccc(C(=O)Nc2cccc(Cl)c2)cc1	i	i	i	4%	-21%	65*
Cc1nc(-c2cccc(F)c2)sc1CCNC(=O)c1ccc(F)c(F)c1	i	i	i	1%	?	63*
C=C1[C@@H]2CC[C@@H]3[C@@](CCC4C(C(=O)O)(C(=O)O)C[C@@H](O[C@@H]5O[C@H](CO)[C@@H](O)[C@H](O)[C@H]5OC(=O)CC(C)C)C[C@]43C)(C2)[C@H]1O (some centres undefined)	.	.	.	.	0%[20.6 µM]	.
CCN1CCN(c2oc(/C=C/c3ccccc3OC)nc2C#N)CC1	i	i	i	-6%	-13%	-18
CC(C)(C)NCCCNC(=O)c1cccc(Br)c1	.	.	.	.	0%	.
CC(=O)c1c(O)cc2cccc3c2c1CC(C)(O)O3 (centres undefined)	.	.	.	.	-4%	.
Clc1cccc(-n2ncc3c(N4CCN(Cc5ccccc5)CC4)ncnc32)c1	i	i	i	2%	-13%	-1
CC[C@H]1OC(=O)[C@H](C)[C@@H](O[C@H]2C[C@@](C)(OC)[C@@H](O)[C@H](C)O2)[C@H](C)[C@@H](O[C@@H]2O[C@H](C)C[C@H](N(C)C)[C@H]2O)[C@](C)(O)C[C@@H](C)C(=O)[C@H](C)[C@H]2OC(=O)O[C@@]21C	.	.	.	.	-8%	.
Cc1cccc(C)c1Nc1c(-c2ccc(O)cc2)nc2sccn12	i	i	i	-7%	32µM*	-2
COc1ccc(S(=O)(=O)Nc2ccc3oc4c(c3c2)C(=O)CC(C)(C)C4)cc1	i	i	i	-15%	-17%	64*
Cc1ccc(OCC(=O)Nc2nnc(SCc3cc(=O)c4ccccc4[nH]3)s2)cc1	i	i	i	-6%	-4%	120*
COc1cc(N)c(Cl)cc1C(=O)NC1CCN(CCCOc2ccc(F)cc2)CC1OC (centres undefined)	.	i	.	.	-1%[53.3 µM]	64*
COc1ccc(OCC(O)Cn2c(=N)n(CCN3CCCCC3)c3ccccc32)cc1 (centres undefined)	i	i	i	?	1%	4
O=C(CS(=O)(=O)c1cccc2nsnc12)N1CCN(c2ccccc2F)CC1	?	i	i	0%	-30%	-15
CC(C)N(CCCCOCC(=O)NS(C)(=O)=O)c1cnc(-c2ccccc2)c(-c2ccccc2)n1	.	.	.	.	-8%	.

Screening data (PubChem BioAssay)
